Compound activity (PubChem BioAssay)
This is a sample that favours compounds with a hit; in the whole collection about 2.8% have one here.
Platelet DG rel = modulates dense granule release in human platelets; human platelet-rich plasma, SFLLRN dense granule ATP release, luminescence; inhibition, %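 (compounds screened at 7.5 µM in platelet-rich plasma)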; 300,000 tested, 0.22% active;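 active = mean replicate score, as percent of positive control, at or above 50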
SENP7 inh = SENP7 protease inhibition; Q9BQF6; inhibition, % at 5 µM; recombinant SENP7, Z-RLRGG-aminoluciferin luminescence, 40 min; 330,000 tested, 1.5% active;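 active = inhibition above about 50% at the single test dose, limit read from the data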;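 note: plate controls were DMSO with enzyme for no effect and no enzyme buffer wells for full effect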
Target sequence (Q9BQF6 706-1050 limits assumed): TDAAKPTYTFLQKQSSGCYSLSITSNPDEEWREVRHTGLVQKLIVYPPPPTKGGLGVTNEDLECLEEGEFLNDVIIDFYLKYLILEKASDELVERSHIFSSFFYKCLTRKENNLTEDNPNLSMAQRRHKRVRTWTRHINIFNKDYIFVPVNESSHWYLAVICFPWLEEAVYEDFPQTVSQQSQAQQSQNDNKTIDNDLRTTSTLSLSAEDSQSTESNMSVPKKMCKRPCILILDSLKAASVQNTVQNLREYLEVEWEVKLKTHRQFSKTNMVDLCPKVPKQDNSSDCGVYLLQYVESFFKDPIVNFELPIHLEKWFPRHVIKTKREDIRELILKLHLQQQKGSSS
SENP8 block-1 = SENP8 protease inhibition | inhibition, % at 10 µM | purified SENP8, Z-RLRGG-aminoluciferin cleavage, luminescence | 330,000 tested, 1.2% active; in the data active = inhibition above about 50%
HSP90 inh = HSP90 refolding inhibition in rabbit reticulocyte lysate | luciferase refolding luminescence, 3 h | inhibition, % at 5.6 µM | 290,000 tested, 0.91% active;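 active = inhibition above the screen-wide mean plus 3 SD, computed separately per campaign, cut at about 16% in these data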;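 note: 0% = DMSO wells and 100% = 60 µM geldanamycin wells; inhibitors lower the luminescence because luciferase stays unfolded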
SENP6 block = blocks the human protease SENP6; inhibition, % at 10 µM; AID 2599; Q9GZR1; Recombinant SENP6 catalytic domain, aminoluciferin luminescence; 330,000 tested, 1.8% active;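 active = inhibition above about 50% at the single tested dose, limit read from the data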;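 note: plate controls were DMSO wells with enzyme for no effect and DMSO wells lacking enzyme for full effect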
SENP8 block-2 = blocks human SENP8 cleavage of Nedd8 substrate | Q96LD8 | recombinant SENP8, Nedd8 substrate fluorescence | inhibition, % at 20 µM | 360,000 tested, 0.64% active | AID 602440; in the data active = inhibition mostly above about 40%, no sharp cut-off; inactive = mostly below about 27%
SENP8 confirm = human SENP8 inhibition, confirmed | 6,200 tested, 40% active | inhibition, % at 12.5 µM | shares compounds with SENP7 inh | Recombinant SENP8, Z-RLRGG-aminoluciferin luminescence, 60 min;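 active = mean inhibition across replicates above about 50%, limit read from the data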
SENP6 confirm = human SENP6 inhibition, confirmed; recombinant SENP6, Z-RLRGG-aminoluciferin luminescence; inhibition, % at 12.5 µM; shares compounds with SENP7 inh; 6,200 tested, 58% active
SENP7 confirm = confirmation of human SENP7 protease inhibitors. 6,200 tested, 69% active. inhibition, % at 12.5 µM. recombinant SENP7, Z-RLRGG-aminoluciferin luminescence, 40 min. shares compounds with SENP7 inh. AID 488917
Casp3 SENP sel = caspase-3 inhibition (SENP selectivity assay) | shares compounds with SENP7 inh | purified caspase-3, Z-DEVD-aminoluciferin luminescence, 60 min | inhibition, % at 12.5 µM | 6,200 tested, 60% active | AID 488918;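 active = mean inhibition above about 50%, limit read from the data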;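 note: plate controls were enzyme with DMSO for no effect and wells without caspase-3 for full effect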
Target sequence (P42574 28-227 limits assumed): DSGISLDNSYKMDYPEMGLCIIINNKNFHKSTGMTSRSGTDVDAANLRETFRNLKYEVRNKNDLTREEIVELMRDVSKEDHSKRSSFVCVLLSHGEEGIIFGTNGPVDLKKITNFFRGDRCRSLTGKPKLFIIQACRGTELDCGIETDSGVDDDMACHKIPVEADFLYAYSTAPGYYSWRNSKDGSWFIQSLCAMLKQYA
Luc interf = counter-screen for SENP inhibitors: luminescence interference; shares compounds with SENP7 inh; 6,200 tested, 39% active; inhibition, % at 12.5 µM; Pre-incubated SENP8/Z-RLRGG-aminoluciferin, luciferase luminescence interference;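 active = mean inhibition above about 50% when retested at one dose, limit read from the data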;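 note: plate controls were DMSO wells with completed reaction for no effect and substrate without enzyme for full effect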
Numbers without * were called inactive; i = inactive; x = no result shown.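 Rule for the calls, unless noted: active = mean inhibition above about 50% in the one-dose retest (limit read from the data); inactive = the rest.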

SMILES	Platelet DG rel	SENP7 inh	SENP8 block-1	HSP90 inh	SENP6 block	SENP8 block-2	SENP8 confirm	SENP6 confirm	SENP7 confirm	Casp3 SENP sel	Luc interf
COc1ccccc1OCC(O)CN1CCN(C(=O)c2ccccc2)CC1 (stereo not given)	6.8	9.9	-0.6	0.1	-19.5	9.0	x	x	x	x	x
O=C(Nc1nc2ccccc2s1)c1cnccn1	8.0	8.2	93.0*	6.0	96.6*	10.0	6.4	56.4*	75.7*	79.1*	39.6
S=C1NC(c2ccccc2)N2C(=S)NC(c3ccccc3)N12 (stereo not given)	6.3	51.6*	38.3	0.4	68.7*	15.0	8.0	14.8	44.7	5.9	7.8
O=C(c1ccc(Br)o1)N1CCCc2ccccc21	0.4	21.5	1.7	0.2	25.9	25.4	x	x	x	x	x
Cc1ccc(/C=N/Nc2nc3ccccc3s2)o1	-2.9	82.6*	90.1*	4.4	96.7*	-76.4	83.5*	84.1*	98.7*	81.1*	47.5
Cn1c2ccccc2c(=O)c2cc(C#Cc3cccc(N)c3)ccc21	x	31.9	19.8	x	25.4	i	x	x	x	x	x
CC1=NN(c2nc(-c3ccc(C)cc3)cs2)C(=O)C1N=Nc1cccc(C)c1 (stereo not given)	-1.1	-2.1	8.1	3.0	68.6*	35.3	-1.7	16.2	-8.6	16.0	51.6*
CC(=O)Nc1ccc(NC(=O)c2cc([N+](=O)[O-])cc([N+](=O)[O-])c2)cc1	3.6	-0.5	-3.5	4.3	23.2	12.0	x	x	x	x	x
Cc1ccc(-c2nc3cc(N)ccc3o2)c(C)c1	1.7	66.5*	69.4*	4.4	82.8*	-481.8	57.8*	73.0*	92.4*	54.6*	28.4
CCc1ccc(NC(=S)Nc2ccc3[nH]c(=O)[nH]c3c2)cc1	24.2	10.2	-5.6	3.3	-9.7	31.2	x	x	x	x	x
Cc1cccc(N/N=C(\C#N)S(=O)(=O)C(C)(C)C)c1	-0.8	x	x	-0.2	x	23.4	x	x	x	x	x
COC(=O)Nc1nnc(-c2ccc(OC)cc2)s1	4.6	75.4*	48.6	1.1	67.9*	-328.6	50.3*	55.2*	84.9*	84.8*	51.7*
COC(=O)C1=CN(c2cccc(Cl)c2)C=C(C(=O)OC)C1c1cccc(OC)c1	10.4	-0.8	-1.9	0.1	7.7	-450.9	x	x	x	x	x
O=C(Nc1ccc(Br)c(Cl)c1)c1ccco1	-1.5	70.3*	45.6	-1.1	84.0*	17.2	61.0*	58.2*	84.4*	40.9	68.7*
O=c1c2cc(F)ccc2sn1-c1ccccc1	x	21.8	75.4*	x	83.7*	5.2	83.3*	84.4*	96.4*	87.9*	77.4*
CN(C)S(=O)(=O)c1ccc(/C(O)=C2/C(=O)C(=O)N(Cc3cccnc3)C2c2cccs2)cc1 (stereo not given)	0.8	-2.8	-6.4	4.3	-18.3	1.7	x	x	x	x	x
COCCNC(=O)C1CCCN(C(=O)c2nc3ccccc3s2)CC1 (stereo not given)	x	x	x	x	x	22.4	x	x	x	x	x
O=C(/C=C/Nc1cccc(O)c1)c1ccccc1	38.0	98.4*	96.3*	-3.5	97.1*	-90.5	98.6*	99.3*	102.6*	96.9*	97.5*
COc1cc(/C=N/O)ccc1OCc1ccc(Cl)cc1	3.2	58.7*	42.8	-3.3	75.1*	x	64.1*	63.6*	86.2*	41.8	67.8*
O=C(O)c1ccc(CSc2nc3ccccc3o2)cc1	2.9	30.3	54.3*	0.1	74.6*	12.6	65.9*	63.7*	85.6*	82.6*	69.8*
Cc1c(C(=O)Nc2ccccc2N2CCN(C)CC2)oc2ccc(F)cc12	x	-2.5	18.0	x	-16.5	-37.6	x	x	x	x	x
O=C(NCC1COc2ccccc2O1)C1C2C=CC3(CN(Cc4ccccc4Cl)C(=O)C13)O2 (stereo not given)	-4.3	-9.1	-2.4	5.3	8.4	4.0	x	x	x	x	x
O=C(O)c1cccc(NC2=C(N3CCOCC3)C(=O)c3ccccc3C2=O)c1	-0.5	42.0	56.7*	-0.3	74.8*	58.6*	68.9*	80.9*	59.7*	64.1*	5.2
Clc1ccc(/C=N/Nc2nnc(Cl)c3ccccc23)cc1	2.5	22.0	-8.4	1.9	-19.7	13.9	x	x	x	x	x
CNc1c(NS(=O)(=O)c2cc(Cl)ccc2OC)c(=O)oc2ccccc12	2.7	-3.2	-6.5	0.9	-8.5	6.6	x	x	x	x	x
SMILES	Platelet DG rel	SENP7 inh	SENP8 block-1	HSP90 inh	SENP6 block	SENP8 block-2	SENP8 confirm	SENP6 confirm	SENP7 confirm	Casp3 SENP sel	Luc interf
O=c1c2ccccc2nc2n1CCc1c-2[nH]c2ccccc12	x	89.3*	48.4	x	63.9*	-378.0	33.2	28.9	27.7	25.0	18.6
Cc1ccc(NC(=O)N2CCc3ccccc3C2)cc1C	1.0	-3.9	-4.0	-3.8	-11.0	4.1	x	x	x	x	x
O=C(Nc1sc(-c2ccccc2)cc1C(=O)O)c1ccccc1	6.2	27.6	65.7*	-7.7	83.8*	-320.7	-10.8	74.3*	74.3*	26.7	59.5*
CC(Nc1ccc2ccccc2c1)C(=O)N/N=C/c1ccncc1 (stereo not given)	x	31.5	47.7	x	56.2*	18.4	-22.7	-17.1	-5.6	-6.4	-5.6
CCCCOc1ccc(/C=c2\sc3ncnn3c2=O)cc1	-2.2	2.2	-8.7	4.5	-11.7	4.2	x	x	x	x	x
CCCS(=O)(=O)NC(=O)C1(C)CCCN(C(=O)c2c(-c3ccccc3)noc2C)C1 (stereo not given)	x	x	x	x	x	16.4	x	x	x	x	x
C/C(=N\NC(=O)c1cc2ccccc2cc1O)c1cc2ccccc2o1	0.6	-8.6	-9.4	-1.7	10.5	-131.8	x	x	x	x	x
Cc1cc(C)cc(NC(=O)N2CCc3ccccc3C2)c1	-12.7	43.0	23.9	0.0	55.3*	5.4	43.4	36.6	69.0*	50.2*	50.7*
COc1ccc(C2CC(=O)c3cnc(N4CCc5ccccc54)nc3C2)cc1OC (stereo not given)	0.6	11.5	-4.4	5.0	-9.2	x	x	x	x	x	x
O=C(c1ccc(-c2nnc(-c3ccccc3)o2)cc1)N1CCCCCC1	x	93.1*	88.3*	-1.0	96.1*	14.1	2.1	49.8	59.9*	69.2*	34.8
CC(=O)Nc1nc2cc3c(cc2s1)OCCO3	-3.2	79.3*	61.2*	17.4*	76.7*	4.3	78.1*	76.4*	93.7*	88.7*	74.2*
